Screens as filed in PubChem BioAssay.
Tau fibril FP: tau fibrillization inhibition (FP); P10636; K18 P301L tau heparin fibrillization, Alexa594 FP, 6 h; Potency, µM (doses to about 57.7 µM), inactives show at the top dose activity, negative = inhibition, hits mostly inhibitors; 0.39% of 280,000 active; AID 1468; further: nearly all actives have a fitted effect of over 55% in size
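Recombinant K18 P301L […], labeled with Alexa 594 at 0.24 uM over 15 uM unlabeled; heparin inducer 20 uM final; 37 C, 6 hr; FP endpoint.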
Tau fluor cs: counter-screen for tau fibril formation inhibitors; tau K18 P301L Alexa594 fluorescence, heparin fibrillization; Potency, µM (top dose mostly 57.7 µM), for inactives: at the highest dose activity change, negative = decrease; 0.93% of 280,000 active; AID 1463; further: nearly all actives have a fitted effect of over 55% in size
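Human K18 P301L tau (15 uM unlabeled plus 0.24 uM Alexa 594-labeled, final) in 100 mM sodium acetate pH 7 was mixed with compound and 20 uM heparin and incubated 6 hr at 37 C.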
TexasRed fluor: Texas Red fluorescence interference in TRb-SRC2 counter-screen. Potency, µM (highest dose often 106 µM), for inactives: top-dose fluorescence change, negative = quenching. 0.29% of 280,000 active. TRb/SRC2 Texas Red total fluorescence interference; active means well fitted curve in either direction with a large enough effect; inconclusive means small, poorly fitted or top-dose-only effect
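Flags fluorescent or light-absorbing compounds by total fluorescence, S + 2P, at 555 nm excitation and 632 nm emission. Mixture: 20 nM Texas Red SRC2 peptide, 0.6 uM human TRb LBD, 1 uM T3, 5% DMSO; compound exposure 5 h at ambient temperature.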
Tau fibril ThT: tau fibrillization inhibition (ThT binding); P10636; 2.1% of 270,000 active; recombinant tau K18 P301L (four-repeat tau fragment), heparin-induced fibrillization, ThT fluorescence; Potency, µM (titrated, usually from 57.4 µM), for inactives: top-dose activity, negative = inhibition, usual class: inhibitors; further: nearly all actives have a fitted effect of over 55% in size
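K18 P301L tau (15 uM + 0.24 uM Alexa 594-tagged), heparin 20 uM, NaOAc pH 7, 6 h 37 C; ThT 30 uM, 1 h RT, ex 450/em 510 nm.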
TRb SRC2 PPI: TRbeta-SRC2 interaction inhibition; P10828; TRbeta-SRC2 peptide binding, fluorescence polarization; receptor liganded with 1 µM T3; Potency, µM (titrated, usually from 106 µM), inactives show at the highest dose activity change, negative = inhibition, most hits filed as inhibitors; 0.065% of 280,000 active;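 further: plate controls were bound peptide for no effect and peptide without receptor for full effect; nearly all actives have a fitted effect of over 50% in size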
Target sequence (P10828 whole entry, looked up): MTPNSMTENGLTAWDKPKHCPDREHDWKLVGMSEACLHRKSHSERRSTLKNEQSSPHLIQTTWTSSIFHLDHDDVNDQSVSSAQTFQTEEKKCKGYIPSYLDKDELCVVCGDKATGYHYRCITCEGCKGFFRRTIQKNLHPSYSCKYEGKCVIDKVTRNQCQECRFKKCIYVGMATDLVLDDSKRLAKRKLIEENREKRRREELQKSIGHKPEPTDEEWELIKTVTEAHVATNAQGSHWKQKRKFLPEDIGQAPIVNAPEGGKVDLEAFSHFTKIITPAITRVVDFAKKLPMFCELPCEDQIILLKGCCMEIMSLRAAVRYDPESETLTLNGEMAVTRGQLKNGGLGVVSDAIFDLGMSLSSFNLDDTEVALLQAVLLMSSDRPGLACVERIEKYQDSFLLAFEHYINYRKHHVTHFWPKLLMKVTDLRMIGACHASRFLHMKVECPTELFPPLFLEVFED
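Human TRb ligand-binding domain (0.6 uM) is mixed with 20 nM Texas Red SRC2 peptide and 1 uM T3; after compound addition and 5 hr at ambient temperature, polarization is measured and normalized to unbound and bound controls.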
* marks the source's active call; other numbers are inactive results; ? = inconclusive; . = no result given; [ ] = remark or other dose. Rows were chosen to be rich in hits. Some 3.1% of all compounds tested hit in one or more screens of this group. Unless noted, the call rests on the fitted dose curve; in most records, active means well fitted curve in the direction sought with a large enough effect; inconclusive means small, poorly fitted or top-dose-only effect, or another doubt; inactive means no such curve, though single readings can be large; an effect the other way counts as inactive or inconclusive. Unless noted, on the % scale 0 is the no-effect control and ±100 the full control effect; potency means the concentration at half of the fitted maximal effect.

SMILES	Tau fibril FP	Tau fluor cs	TexasRed fluor	Tau fibril ThT	TRb SRC2 PPI
Cc1ccc(C(=O)Oc2oc(-c3ccccc3)nc2C=Nc2ccc(N(C)C)cc2)cc1	-2%	4%	-5%	?	-7%
C/C(=N\Nc1ccc([N+](=O)[O-])cc1)c1cccc(N)c1	?	16µM*[quencher]	-7%	3.5µM*	-9%
O=C[C@@H]1CCCN1C(=O)[C@@H]1CCCN1C(=O)OCc1ccccc1	22µM*	-24%	1%	18µM*	-9%
CCN(CC)S(=O)(=O)c1nnc(NC(=O)COc2ccc(C)cc2)s1	-6%	-26%	-29%	?	3%
CN1CCN(C2=Nc3cc(F)ccc3Cc3ccccc32)CC1	-4%	-3%	1%	3%	2%
CCCCNc1cc(NC2CCCCC2)c2c3c(onc13)-c1ccccc1C2=O	1%	?	12%	?	5%
O=C(Cc1cccs1)NCCSc1c(-c2ccc(Cl)cc2)[nH]c2ccccc12	-14%	7.1µM*[quencher]	-8%	-15%	1%
O=C(NCc1cccnc1)C1CCN(S(=O)(=O)c2cccnc2)CC1	1%	-6%	2%	-2%	-15%
S=C1SCN(Cc2ccco2)CN1Cc1ccco1	-11%	-20%	1%	?	-5%
COc1ccc(OC)c(C(=O)c2ccc(C(=O)N3CCCCC3)cc2)c1	-1%	-4%	-1%	-6%	-4%
Cc1cc(Br)cc2c1N(Cc1ccccc1OC(C)C)C(=O)C2=O	?	?	-3%	25µM*	2%
Cc1nc(NC(=O)c2ccccc2)sc1-c1csc(Nc2cccc(F)c2)n1	?	11µM*[quencher]	-3%	7.9µM*	-7%
COc1ccc(C(=O)Nc2ccc3nc4c(c(Nc5ccccc5OC)c3c2)CCCC4)c(OC)c1	-7%	?	-2%	18µM*	-10%
CCn1c(C)nc2cc(C(=O)N/N=C/c3cccc(OC)c3O)ccc21	4%	-25%	1%	?	2%
COc1ccc(N/C=C/C(=O)c2sc(-c3ccccc3)nc2C)cc1	8%	?	-5%	2.5µM*	-5%
c1coc(-c2nc3ccccc3nc2-c2ccco2)c1	?	?	-29%	16µM*	4%
CC(C)Cn1nc(NC(=O)c2cccc(Cl)c2)c2cc3ccccc3nc21	-1%	?	1413µM*[quencher]	?	-27%[53 µM]
COC/C=C/C1=CC2=CC(=O)C(C)(OC(=O)C3CCCC3)C(=O)C2=CO1 (stereo unspecified)	10µM*	?	-2%	25µM*	5%
CCN1C(=O)/C(=C\c2ccc(-c3ccc([N+](=O)[O-])cc3OC)o2)SC1=Nc1cccc(C(=O)O)c1	-17%	?	3%	14µM*	-2%
CN1/C(=C\C(=S)NC(=O)c2ccc([N+](=O)[O-])cc2)C(C)(C)c2ccccc21	3%	-3%	6%	?	10%
COc1cc(/C=C/C(=O)OCC(=O)c2c[nH]c3ccccc23)ccc1OC(F)F	?	?	-2%	-12%	5%
CCC1(O)CC2CN(CCc3c([nH]c4ccccc34)[C@@](C(=O)OC)(c3cc4c(cc3OC)N(C)C3[C@]45CCN4CC=C[C@@](CC)([C@@H](OC(C)=O)[C@]3(O)C(=O)OC)[C@H]45)C2)C1 (stereo partly specified)	-10%	-16%	-6%	?	9%
COc1ccc2c(c1)Cc1sc(NC(=O)c3cccnc3)nc1-2	?	?	-4%	7.9µM*	-17%
COc1ccc(C2CC(=O)N3CN(C4CCCCC4)CSC3=C2C#N)cc1 (stereo unspecified)	?	-19%	-1%	18µM*	3%
O=c1ccc(-c2ccccc2)nn1Cc1c(F)cccc1Cl	2%	-17%	1%	-13%	-3%
Fc1ccccc1CN1CCCN(C(=S)Nc2cccc(Cl)c2)C1	32µM*	?	1%	5%	-12%
CCCC[C@@H](C)/C=C(C)/C=C(\C)C(=O)NC1=C[C@@](O)(/C=C/C=C/C=C/C(=O)NC2=C(O)CCC2=O)[C@@H]2O[C@@H]2C1=O	.	.	-7%	.	-15%
CC1(C)Cc2c(sc3[nH]c(=S)n(Cc4ccco4)c(=O)c23)CO1	?	-26%	-15%	28µM*	3%
Cc1ccc2nc(-c3ccc(C)o3)c(Nc3ccc4c(c3)OCCO4)n2c1	8%	?	0.0013µM*[quencher]	?	-15%
COc1ccc(OC)c(/C=C/C(=O)N2C(=O)c3cccc(N)c3C2=O)c1	?	-18%	0%	14µM*	-7%
